Activity calls are given as the source filed them. Where a call stands in place of a potency, no number is given. Calls come from the whole dose curve; as a rule, active = well fitted activation curve with a large enough effect in the repeat runs; inconclusive = weak or mixed curves; inactive = flat fitted curve, though single readings scatter.
Experiment: A CellTox Green Cytotoxicity Assay to monitor cytotoxicity in HepG2 cells - 0 hour (AID 1224882); note: nearly all actives have a fitted effect of over 35% in size
Conditions: CellTox Green fluorescence; series mostly up to 76.8 µM
Description: National Center for Advancing Translational Sciences [NCATS]
NIH Chemical Genomics Center [NCGC]
U.S. Environmental Protection Agency [EPA]
National Institutes of Environmental Health Sciences [NIEHS]
National Toxicology Program [NTP]
Cell-based models are critical for drug discovery. Determining the natural cytotoxic effects resulting from test compounds is an essential research activity. A CellTox Green Cytotoxicity Assay to monitor cytotoxicity in real time of continues cell culture during 40 hours of the compound treatment was used to screen Tox21 10K library compounds in HepG2 cells. CellTox Green Cytotoxicity Assay is a nonlytic, homogeneous, biofluorescent method to measure cytotoxicity in cell culture after experimental manipulation. The assay system uses a proprietary asymmetric cyanine dye that is excluded from viable cells but preferentially stains the dead cell's DNA. […] Viable cells produce no appreciable increases in fluorescence. Therefore, the fluorescence signal produced by the binding interaction with dead cell DNA is proportional to cytotoxicity.
The mixture of HepG2 cell suspension and reagents were dispensed at 600cells/6 ul/well in 1536-well tissue culture treated black solid bottom plates using a Multidrop dispenser. After the assay plates were incubated at a 37 C/5% CO2 incubator for 5 hours, 23 nL of compounds dissolved in DMSO, positive and negative controls was transferred to the assay plate by a pintool work station. The plates were incubated at 37 C for 40 hours. The fluorescence intensity were measured at 0h, 8h, 16h, 24h, 32h and 40h time points using ViewLux plate reader during compound treatment.

SMILES	Potency	cytotoxicity
CC(C)(C)c1ccc(CSc2cnn(C(C)(C)C)c(=O)c2Cl)cc1	inactive	–
CN(C)c1ccc(N=Nc2ccccc2)cc1	inactive	–
CCCSP(=O)(OCC)SCCC	inactive	–
[Cl][Sn]([c]1ccccc1)([c]1ccccc1)[c]1ccccc1	–	7.07% [at 15.8 µM] (inactive)
Clc1ccc(Oc2ccccc2)cc1	inactive	–
C=COCCCl	inactive	–
Cc1cc(C(F)(C(F)(F)F)C(F)(F)F)ccc1NC(=O)c1cccc(I)c1C(=O)NC(C)(C)CS(C)(=O)=O	inactive	–
CCOP(=S)(OCC)SCCS(=O)(=O)CC	inactive	–
CC(C)(C)C(O)C(Oc1ccc(-c2ccccc2)cc1)n1cncn1 (stereo not given)	inactive	–
O=c1ssc(Cl)c1Cl	inactive	–
CCOP(=S)(OCC)SCS(=O)(=O)CC	inactive	–
CC(C)OC(=S)S	inactive	–
Oc1ccc(C(c2ccc(O)cc2)(C(F)(F)F)C(F)(F)F)cc1	inactive	–
Cl/C=C\CCl	inactive	–
CCOP(=O)(NC(C)C)Oc1ccc(SC)c(C)c1 (stereo not given)	inactive	–
CCCCCCCCCBr	inactive	–
O=C(CBr)c1ccc(O)cc1	inactive	–
CC(C)[C@H](C(=O)O[C@H](C#N)c1cccc(Oc2ccccc2)c1)c1ccc(Cl)cc1	inactive	–
Clc1ccc(-c2ccccc2)cc1	inactive	–
CC(=O)C(Cl)(Cl)Cl	inactive	–

SMILES	Potency	cytotoxicity
NC(=O)CCl	inactive	–
O=CC(Br)(Br)Br	inactive	–
O=c1c(C2CC(c3ccc(-c4ccc(Br)cc4)cc3)Cc3ccccc32)c(O)sc2ccccc12 (stereo not given)	inactive	–
CCCCCCCCc1ccc(O)cc1	inactive	–
BrCC(Br)c1ccccc1 (stereo not given)	inactive	–
O=[N+]([O-])c1ccc2ccc3cccc4ccc1c2c34	inactive	–
CC1(C)C(/C=C(\Cl)C(F)(F)F)C1C(=O)OC(C#N)c1cccc(Oc2ccccc2)c1 (stereo not given)	inactive	–
O=C1C=CC(=O)c2ccccc21	inactive	–
COc1cc(N)c(Cl)cc1C(=O)NC1CN2CCC1CC2 (stereo not given)	inactive	–
O=C(CCCN1CCC2(CC1)C(=O)NCN2c1ccccc1)c1ccc(F)cc1	inactive	–
N#Cc1c(-c2ccc(Cl)cc2)[nH]c(C(F)(F)F)c1Br	inactive	–
C[C@H]1O[C@@H](O[C@H]2[C@@H](O)C[C@H](O[C@H]3[C@@H](O)C[C@H](O[C@H]4CC[C@@]5(C)[C@H](CC[C@@H]6[C@@H]5CC[C@]5(C)[C@@H](C7=CC(=O)OC7)CC[C@]65O)C4)O[C@@H]3C)O[C@@H]2C)C[C@H](O)[C@@H]1O	inactive	–
CN(C)C(=S)[S-].CN(C)C(=S)[S-].[Cu+2]	–	0.299% [at 15.8 µM] (inactive)
O=C(CCl)Nc1ccccc1	inactive	–
ClC1=C(Cl)C2(Cl)C3C(Cl)C=CC3C1(Cl)C2(Cl)Cl (stereo not given)	inactive	–
O=C(Cl)c1ccc(Cl)cc1	inactive	–
Clc1ccc(C(c2ccccc2Cl)C(Cl)(Cl)Cl)cc1 (stereo not given)	inactive	–
CN(C)CCc1c[nH]c2cccc(O)c12	inactive	–
CC(Cl)CN(C)C (stereo not given)	inactive	–
CN(C)C(=S)S	inactive	–

Reference: PubChem BioAssay (Tox21)
